NLRP3 yeast inh: inhibitors of NALP3 inflammasome in yeast; 330,000 compounds, 0.39% hits; Yeast reconstituted NLRP3/ASC/caspase-1, beta-gal luminescence, 24 h; inhibition, % at 10 µM;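 active = inhibition of 50% or more; inactive = inhibition below 50%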;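 note: plate controls were induced DMSO wells for no effect and uninduced yeast grown without galactose for full effect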
TIM10 inh: growth inhibitors of TIM10 yeast strain | AID 463195 | inhibition, % at 10 µM | 330,000 compounds, 1.4% hits | S. cerevisiae TIM10 strain growth, BacTiter-Glo luminescence, 24 h;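 active = inhibition of 40% or more at the single tested concentration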;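 note: wild-type TIM10 isogenic control strain grown at permissive 25 °C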
tim23-1 inh: inhibits growth of tim23-1 mutant yeast. AID 463212. inhibition, % at 20 µM. S. cerevisiae tim23-1 growth, BacTiter-Glo luminescence, 24 h. 330,000 compounds, 1.3% hits;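 active = growth inhibition of the mutant yeast at or above 50%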;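 note: temperature-sensitive mutant grown at 25 °C; plate controls were DMSO-treated mutant yeast for no effect and medium wells lacking yeast for full effect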
tim10-1 inh: growth inhibitors of tim10-1 mutant yeast; S. cerevisiae tim10-1 ts strain growth, BacTiter-Glo, 24 h; inhibition, % at 20 µM; 330,000 compounds, 2.2% hits; AID 463190;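 active = inhibition of at least 40%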;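 note: mutant grown at 25 °C; 0% = DMSO wells with yeast and 100% = wells holding no yeast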
SKKanGAS inh: SKKanGAS growth inhibition; S. pyogenes SKKanGAS, kanamycin growth, BacTiter-Glo, 6 h; inhibition, % at 7.5 µM; 300,000 compounds, 1.3% hits;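 active = mean replicate score, as percent of positive control median, at least 50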;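 note: strain carries kanamycin resistance gene driven by streptokinase promoter and grows in 40 µg/ml kanamycin; loss of luminescence reflects streptokinase promoter inhibition or plain growth inhibition; 0% = median of DMSO wells and 100% = positive control at its reference dose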
tim10-1 confirm: tim10-1 yeast growth inhibition, confirmed. shares compounds with tim10-1 inh. S. cerevisiae tim10-1 ts strain growth, BacTiter-Glo, 24 h. inhibition, % at 20 µM. 7,400 compounds, 56% hits;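 active = inhibition of yeast growth at or above a set limit in either of two repeat tests at 20 µM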;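 note: tim10-1 mutant grown at permissive 25 °C to find synthetic lethal compounds; 0% = DMSO yeast wells and 100% = medium wells without yeast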
Numbers without * were called inactive. Compounds with a hit are over-represented: about 4.6% of the library has one in this group of screens.

What do the screens show for `Cc1ccc(CS(=O)(=O)c2ccc(C(=O)N3CCN(c4ccccn4)CC3)cc2[N+](=O)[O-])cc1`?
NLRP3 yeast inh: 22.1; TIM10 inh: 14.6; tim23-1 inh: 32.6; tim10-1 inh: 46.6*; SKKanGAS inh: 6.0; tim10-1 confirm: 23.6

How did CC(=O)N(C(C)=O)c1c(C#N)c(C)n(-c2ccccc2)c1C(=O)c1ccccc1 do in these assays?
NLRP3 yeast inh: 19.3; TIM10 inh: 20.0; tim23-1 inh: 37.4; tim10-1 inh: 40.7*; SKKanGAS inh: 7.9; tim10-1 confirm: 19.5

How did COc1ccc(S(=O)(=O)N2CCc3ccccc32)cc1C(=O)NC1(C)CCS(=O)(=O)C1 (configuration not stated) do in these assays?
NLRP3 yeast inh: 8.7; TIM10 inh: 4.6; tim23-1 inh: -18.7; tim10-1 inh: 4.7

What do the screens show for `COc1ccccc1N1CCN(S(=O)(=O)CCNC(=O)c2ccc(Br)o2)CC1`?
NLRP3 yeast inh: 10.8; TIM10 inh: -8.4; tim23-1 inh: 9.5; tim10-1 inh: 11.0; SKKanGAS inh: 18.6

How did CC(C)c1ccc(NC(=S)N2CCN(S(=O)(=O)c3ccccc3)CC2)cc1 do in these assays?
NLRP3 yeast inh: 20.1; TIM10 inh: 14.8; tim23-1 inh: 27.9; tim10-1 inh: 41.3*; SKKanGAS inh: 1.5; tim10-1 confirm: 26.5

Results for COc1cccc(-c2nc(-c3ccc4c(c3)NC(=O)CO4)cs2)c1 ?
NLRP3 yeast inh: 17.7; TIM10 inh: 19.7; tim23-1 inh: 16.2; tim10-1 inh: 17.9; SKKanGAS inh: 13.2

How did COC(=O)c1ccc(COc2ccccc2/C=C(\C#N)C(=O)Nc2c(C)cc(C)cc2C)cc1 do in these assays?
NLRP3 yeast inh: 8.8; TIM10 inh: 1.9; tim23-1 inh: 30.1; tim10-1 inh: 47.2*; SKKanGAS inh: 14.9; tim10-1 confirm: 13.4

Results for CCOC(=O)C1CCN(S(=O)(=O)c2cc(Br)cc3c2N(C(=O)C2CC2)CC3)CC1 ?
NLRP3 yeast inh: 8.2; TIM10 inh: 33.2; tim23-1 inh: 32.5; tim10-1 inh: 33.8; SKKanGAS inh: 1.6

What do the screens show for `O=[N+]([O-])c1ccccc1Nc1c2ccccc2nc2ccccc12`?
NLRP3 yeast inh: 0.7; TIM10 inh: 5.0; tim23-1 inh: 1.0; tim10-1 inh: -5.7; SKKanGAS inh: -8.9

What do the screens show for `CC(C)c1ccc(S(=O)(=O)N2CCN(C(=O)Cc3ccsc3)CC2)cc1`?
NLRP3 yeast inh: 15.0; TIM10 inh: 13.3; tim23-1 inh: 26.7; tim10-1 inh: 42.9*; SKKanGAS inh: 8.9; tim10-1 confirm: 12.1

What do the screens show for `c1ccc(Sc2nc(N3CCCCC3)nc(N3CCCCC3)n2)nc1`?
NLRP3 yeast inh: 30.5; TIM10 inh: 23.0; tim23-1 inh: 21.1; tim10-1 inh: 41.2*; SKKanGAS inh: -1.7; tim10-1 confirm: 20.9

What do the screens show for `O=c1ccc(/C=C/c2ccccc2)nn1Cc1ccc(F)cc1`?
NLRP3 yeast inh: 4.6; TIM10 inh: -32.3; tim23-1 inh: -18.3; tim10-1 inh: -10.7; SKKanGAS inh: 3.4

Results for Cc1ccc(-n2c(Cc3cccn3C)nnc2SCC(=O)N2CCc3ccccc32)cc1 ?
NLRP3 yeast inh: 11.6; TIM10 inh: 32.7; tim23-1 inh: 34.7; tim10-1 inh: 42.6*; SKKanGAS inh: 0.5; tim10-1 confirm: 22.3

What do the screens show for `CCN(CC)S(=O)(=O)c1ccc(O)c(C(=O)OCC(=O)NC23CC4CC(CC(C4)C2)C3)c1`?
NLRP3 yeast inh: 15.9; TIM10 inh: 2.8; tim23-1 inh: 15.1; tim10-1 inh: 7.1

What do the screens show for `O=C(c1ccc2ncsc2c1)N1CCN(c2cccc(C(F)(F)F)c2)CC1`?
NLRP3 yeast inh: -37.3; TIM10 inh: 38.4; tim23-1 inh: 49.8; tim10-1 inh: 57.6*; tim10-1 confirm: 39.5*

What do the screens show for `CCCNC(=O)c1ccc(Cl)cc1Cl`?
NLRP3 yeast inh: 4.4; TIM10 inh: 2.6; tim23-1 inh: 5.1; tim10-1 inh: 97.3*; SKKanGAS inh: -3.4; tim10-1 confirm: -2.1

How did CCCCc1ccc(NC(=S)Nc2ccc(Nc3ccc(OC)cc3)cc2)cc1 do in these assays?
NLRP3 yeast inh: 35.2; TIM10 inh: 19.7; tim23-1 inh: 33.7; tim10-1 inh: 45.2*; SKKanGAS inh: -4.6; tim10-1 confirm: 35.4*

How did C=CCN=Cc1sc2ccc(OCC)cc2c1O do in these assays?
NLRP3 yeast inh: 17.8; TIM10 inh: 24.1; tim23-1 inh: 15.4; tim10-1 inh: 30.0; SKKanGAS inh: -3.6

Results for O=C(COC(=O)COc1ccccc1)NCCC1=CCCCC1 ?
NLRP3 yeast inh: 13.8; TIM10 inh: 4.1; tim23-1 inh: 9.6; tim10-1 inh: -5.5

Results for CCOC(=O)C1=C(CSc2nc(-c3ccncc3)ccc2C#N)OC(N)=C(C#N)C1c1ccc(OC)cc1 (configuration not stated) ?
NLRP3 yeast inh: 11.8; TIM10 inh: 21.3; tim23-1 inh: 47.5; tim10-1 inh: 44.8*; SKKanGAS inh: 6.9; tim10-1 confirm: 22.5

What do the screens show for `CCc1nnc(NC(=O)C2COc3ccccc3O2)s1` (configuration not stated)?
NLRP3 yeast inh: 10.1; TIM10 inh: 8.8; tim23-1 inh: 28.2; tim10-1 inh: 22.3; SKKanGAS inh: 2.3

How did O=C(COc1ccccc1Cl)NNC(=O)c1ccc2nc[nH]c2c1 do in these assays?
NLRP3 yeast inh: 9.1; TIM10 inh: 1.5; tim23-1 inh: 6.6; tim10-1 inh: 5.5; SKKanGAS inh: 46.0

What do the screens show for `Cc1csc(SCC(=O)Nc2ccc(Cl)cn2)n1`?
NLRP3 yeast inh: 28.8; TIM10 inh: 18.5; tim23-1 inh: -14.7; tim10-1 inh: 7.9; SKKanGAS inh: -0.4

What do the screens show for `CC1CCCCC1NC(=O)c1c(O)nc2ccccn2c1=O` (configuration not stated)?
NLRP3 yeast inh: 24.9; TIM10 inh: 2.9; tim23-1 inh: 48.1; tim10-1 inh: 0.2; SKKanGAS inh: 0.3

Results for COc1ccc(/C=C/C(=O)N2CCCc3ccccc32)cc1 ?
NLRP3 yeast inh: 18.9; TIM10 inh: 22.5; tim23-1 inh: 37.4; tim10-1 inh: 46.6*; SKKanGAS inh: -0.9; tim10-1 confirm: 22.1

Results for CC(=O)c1ccc(S(=O)(=O)N2CCN(C(=O)c3ccc(-n4nc(C)c(Cl)c4C)cc3)CC2)cc1 ?
NLRP3 yeast inh: 26.7; TIM10 inh: 12.9; tim23-1 inh: 20.2; tim10-1 inh: 40.9*; tim10-1 confirm: 19.1

What do the screens show for `COc1cc(CNc2cccc3[nH]c(C(F)(F)F)nc23)cc(OC)c1`?
NLRP3 yeast inh: 13.6; TIM10 inh: 14.7; tim23-1 inh: 38.6; tim10-1 inh: 42.1*; SKKanGAS inh: 34.0; tim10-1 confirm: 19.1

How did COc1ccc2c(=O)c(-c3ccccc3)c(C)oc2c1 do in these assays?
NLRP3 yeast inh: 29.5; TIM10 inh: -6.8; tim23-1 inh: 16.1; tim10-1 inh: -10.9; SKKanGAS inh: -10.0

High-throughput results from PubChem BioAssay.
